Drawing on PubChem BioAssay AID1259415 (National Center for Advancing Translational Sciences (NCATS), 2018), this text covers activity change, negative = inhibition for 85 compounds.

Among all 410,000 compounds or so, about 18,000 (4.4%) were called active. Not shown: some 7% with an inconclusive outcome. This is one part of a sample in which actives are shown more often than they occur. Rule as the data show it: active = activity change below about -60%; inconclusive = no clear call, values can overlap the other calls; inactive = above about -39%.
% is scaled to controls: 0 for no effect and ±100 for the full control effect.

A short description of the assay: qHTS Assay for inhibitors of the human cytomegalovirus (HCMV). The note with it: HFF cells, HCMV-luciferase reporter, 72 h; at 57.5 µM; hits give low values. The method in brief: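 Cell-based, HFFs, 1000 cells/well, 16 h 37C; cpds in DMSO + HCMV-luc, MOI 1 PFU/cell; 72 h 37C; OneGlo luminescence after 5 min RT; norm. to buffer vs Salinomycin 10uM.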
In general terms: In qHTS, concentration-response curves come from the screen itself.
For the compound `COc1ccc(Cn2ccc3nc(C)c(C(=O)Nc4ccc(C)c(F)c4)cc3c2=O)cc1`, the activity change, negative = inhibition was 0.318% (inactive).
In the case of `Cn1nnnc1SCC(=O)Nc1cccc(S(=O)(=O)N2CCCCC2)c1` it was -105% (active); in that of `CCOc1ccccc1CNCc1c(C(=O)O)c(C)n(Cc2ccc(C)cc2)c1C`, 2.89% (inactive).
The result for `C/C(=N\NC(=O)Cc1ccccc1[N+](=O)[O-])c1cccnc1` reads 44.6% (inactive).
In the case of `CCc1ccccc1NC(=O)Cc1ccc(NC(=O)N2CCCCc3ccccc32)cc1` it was 18.7% (inactive); in that of `OCCN1CCN(c2ncnc3c2ncn3[C@H]2CN(Cc3ccco3)C[C@@H](CO)O2)CC1`, -21.8% (inactive).
With `CC(=O)Nc1c2c(nn1-c1ccc(C)cc1C)CS(=O)C2` (stereo not given), the activity change, negative = inhibition is 0% (inactive).
In the case of `CCOC(=O)C1=C(c2ccccc2)Nc2ncnn2C1c1ccc(Cl)cc1` (stereo not given) it was -113% (active).
In the case of `CCCCN(C)S(=O)(=O)c1ccc(C(=O)Nc2sc3c(c2C(N)=O)CC(C)(C)NC3(C)C)cc1` it was -1.57% (inactive).
The result for `Cc1ccc(N2CCN(c3ccc([N+](=O)[O-])cn3)CC2)c(C)c1` reads -6% (inactive); that for `Cc1ccc(OCCSc2nc(-c3cccs3)nc3cc(=O)[nH]n23)cc1Cl`, 22.8% (inactive).
Take `CC(C)c1ccc(-c2noc(C3CCCN(S(C)(=O)=O)C3)n2)cc1` (stereo not given): the activity change, negative = inhibition was -15.2% (inactive).
Take `O=C1N=C(N2CCOCC2)CS1`: the activity change, negative = inhibition was -12.8% (inactive).
The result for `COc1cc2[nH]c(=S)n(Cc3ccc(F)cc3)c(=O)c2cc1OC` reads -63.8% (active); that for `COc1cccc(N2CCN(C(=O)CCCCCn3c(=O)[nH]c4ccccc4c3=O)CC2)c1`, -7.41% (inactive); that for `CCOC(=O)c1cc2cc(OC)ccc2n1C1CCN(C)CC1`, -32.2% (inactive).
The result for `CCN(C(=O)Cn1c(=O)nc(-c2ccccc2)c2cc(Cl)ccc21)c1cccc(C)c1` reads -20.1% (inactive); that for `CC(=O)Nc1ccc(NC(=O)CCCNC(=O)c2ccc(Cl)cc2)cc1`, -21.3% (inactive); that for `CC(C)c1ccc(S(=O)(=O)N2CCC3(CC2)OCCO3)cc1`, -60.4% (active).
In the case of `CCOCCCNC(=O)c1c(NC(=O)Cc2coc3ccc(C)cc23)sc2c1CCC2` it was -5.35% (inactive).
For `C/C(CCc1ccccc1)=N\NC(=O)c1ccc(CN2CCOCC2)cc1`, the activity change, negative = inhibition is -12.4% (inactive).
`Cc1nn(CC(=O)NCCc2ccccc2)c(=O)c2c1sc1ccccc12`: the activity change, negative = inhibition was 0.0704% (inactive).
In the case of `COC(=O)/C(=C1\Oc2ccc(C(C)(C)C)cc2S1)C(F)(F)F` it was -66.8% (active).
For the compound `CCOC(=O)N1CCN(C(=O)C2CCN(S(C)(=O)=O)CC2)CC1`, the activity change, negative = inhibition is -16.6% (inactive).
In the case of `CCCNC(=O)C1CCC(Cn2c(=O)c3sccc3n(Cc3ccccc3F)c2=O)CC1` (stereo not given) it was 1.25% (inactive); in that of `CCC1(C)Cc2c(sc3[nH]c(=S)n(Cc4ccccc4)c(=O)c23)CO1` (stereo not given), -69.4% (active).
In the case of `Cc1ccc(Cl)cc1N1CCN(C(=O)c2cccn3c(=O)c4cc(Cl)ccc4nc23)CC1` it was -4.38% (inactive).
The result for `C/C(=N/NC(=O)CC(=O)N/N=C(\C)c1ccc([N+](=O)[O-])cc1)c1ccc([N+](=O)[O-])cc1` reads -9.56% (inactive); that for `COc1cccc(CNC(=O)C2CCN(S(=O)(=O)c3ccc4c(ccn4C)c3)CC2)c1`, 16.9% (inactive); that for `COc1ccc(-c2nc(Cn3c(=O)cc(C)c4c(C)nn(-c5ccccc5)c43)c(C)o2)cc1OC`, 18.8% (inactive).
With `O=C(NC1CCCC1)N1CC(=O)N2[C@H](C1)[C@@H](c1ccc(Br)cc1)[C@@H]2CO`, the activity change, negative = inhibition is 13.9% (inactive).
In the case of `CC(=O)Nc1c(C)nn(-c2ccccc2)c1N1CCC(C(=O)Nc2cc(Cl)ccc2C)CC1` it was 54.8% (inactive).
Regarding `O=C(Nc1ccccc1Cl)N1CCC(CN2CCCCC2)CC1`, the activity change, negative = inhibition is -10.2% (inactive).
On to `Cc1cccc(-n2ccnc2SCC(=O)Nc2cc(C(F)(F)F)ccc2Cl)c1`, for which the activity change, negative = inhibition was -18.2% (inactive).
The result for `COc1cc(C(C(=O)NC2CCCC2)N(Cc2ccccc2)C(=O)c2snc(C(N)=O)c2N)ccc1O` (stereo not given) reads -99.2% (active); that for `COc1ccccc1OCC(=O)Nc1nnc2n1CCS2`, 1.36% (inactive); that for `CCOc1ccccc1C(=O)Nc1ccc(S(=O)(=O)N2CCCCC2c2cccnc2)cc1` (stereo not given), -33.6% (inactive).
Consider `O=c1c(-c2ccc3c(c2)OCCO3)c(C(F)(F)F)oc2cc(O)cc(O)c12`, for which the activity change, negative = inhibition is -90.6% (active).
The result for `CCOc1ccc(OCC)c(NS(=O)(=O)c2ccc3[nH]c(=O)ccc3c2)c1` reads 17.6% (inactive).
The result for `CCC(=O)Nc1cccc(-c2nc3cc(C)ccc3o2)c1` reads 103% (inactive).
In the case of `CC1CN(C(=S)Nc2ccc(S(N)(=O)=O)cc2)CC(C)O1` (stereo not given) it was 70.7% (inactive); in that of `COC(=O)C1(C)CC1(c1ccccc1)c1ccccc1` (stereo not given), 13.4% (inactive); in that of `COc1ccc(CCn2cc3c(c2-c2ccc(Br)cc2)c(=O)n(C)c(=O)n3C)cc1OC`, 15.4% (inactive).
Consider `O=C(c1ccc(Cl)cc1)c1ccc(OCC(O)CN2CCCCC2)cc1` (stereo not given), for which the activity change, negative = inhibition is -63.1% (active).
In the case of `Cc1nc(N)sc1-c1ccccc1` it was -23.6% (inactive).
The result for `COc1ccc(NC(=O)Nc2cccc(-c3noc(C)n3)c2)cc1` reads -15.1% (inactive); that for `COc1cc(Cl)c(C)cc1NC(=O)COC(=O)c1cc(SC)ccc1Cl`, 4.92% (inactive); that for `CC(=O)c1c(C)[nH]c(C(=O)COc2ccc3c(C)cc(=O)oc3c2)c1C`, -31.5% (inactive).
The result for `CCCN1CCc2nc(N3CCN(C)CC3)ncc2C1` reads 0.276% (inactive); that for `O=C(NC1C2CC3CC(C2)CC1C3)c1ccc(N2CCNCC2)c([N+](=O)[O-])c1` (stereo not given), 6.12% (inactive); that for `CC1(C(=O)NS(=O)(=O)c2ccccc2)CCN1C(=O)C/C=C/c1ccccc1` (stereo not given), 19.5% (inactive).
With `COn1c(-c2ccc(Cl)cc2Cl)nc2ncccc21`, the activity change, negative = inhibition was -63.6% (active).
In the case of `COc1ccccc1N1CCN(C(=O)c2ccc(NC3=NC4CS(=O)(=O)CC4S3)cc2)CC1` (stereo not given) it was -1.18% (inactive); in that of `O=C(CN1CCN(S(=O)(=O)c2ccc3ccccc3c2)CC1)NC(=O)NC1CCCCC1`, -4.61% (inactive); in that of `CC1(C)CC(=O)c2cc(OCC(=O)NCC3CCCO3)ccc2O1` (stereo not given), 55.1% (inactive).
The result for `O=C(CS(=O)(=O)c1cccc2nsnc12)N1CCN(c2cccc(Cl)c2)CC1` reads -13.3% (inactive); that for `CCOc1ccccc1NC(=O)C1CCCN(S(=O)(=O)c2ccccc2)C1` (stereo not given), -62% (active); that for `CC1=C(C(=O)Nc2ccccc2)C(c2ccc(C)cc2)n2nc(SCc3ccccc3C)nc2N1` (stereo not given), 1.28% (inactive).
For the compound `CCOc1ccc(CCNC(=O)C2CCN(c3ccc(N4CCOCC4)nn3)CC2)cc1OCC`, the activity change, negative = inhibition was 2.74% (inactive).
In the case of `COC(=O)c1c(C)[nH]c(C(=O)/C=C/c2ccc(Cl)cc2)c1C` it was -85.4% (active); in that of `CCn1c(CN2C(=O)CSc3ccccc32)n[nH]c1=S`, -8.44% (inactive); in that of `COc1ccc(CN2CCc3nc(Nc4ccccc4)ncc3C2)c(OC)c1OC`, -16.7% (inactive).
Regarding `Cc1cccc(NC(=O)CSc2nc(-c3ccco3)cc(C(F)(F)F)n2)c1C`, the activity change, negative = inhibition is 1.83% (inactive).
For the compound `CCCCNc1c(-c2cccc(Sc3ccc(OC)cc3)c2)nc2ccccn12`, the activity change, negative = inhibition is -28.4% (inactive).
In the case of `CCN(CC)c1ccc(/C=N/Nc2nc(C)cc(C)n2)c(O)c1` it was -102% (active); in that of `CCOc1cccc(CC(=O)N2CCc3c([nH]c4ccccc34)C2c2ccc(OC)cc2)c1OCC` (stereo not given), 31.4% (inactive).
In the case of `COCCNC(=O)c1ccc(N2CCC3(CC2)OCCO3)c([N+](=O)[O-])c1` it was -4.44% (inactive); in that of `COc1ccc(CCNc2ncnc3c2nnn3Cc2ccccc2)cc1`, -95.1% (active); in that of `CCOC(=O)C1CCN(C(=O)Nc2cccc(OC)c2)CC1`, 5.16% (inactive).
The result for `Cc1cc(C)n(CC(C)NCc2c(C(=O)N3CCOCC3)nc3c(C)cccn23)n1` (stereo not given) reads 16% (inactive); that for `CCCCN(C(=O)C1=NN(c2cc(C)ccc2C)C(=O)CC1)c1c(N)n(CCC)c(=O)[nH]c1=O`, 8.37% (inactive).
As to `O=C(C1CCCN(S(=O)(=O)c2cccc3nonc23)C1)N1CCN(c2ccccc2F)CC1` (stereo not given), the activity change, negative = inhibition was 6.66% (inactive).
Consider `O=C(Nc1cccc(S(=O)(=O)N2CCCC2)c1)c1cncc(Br)c1`, for which the activity change, negative = inhibition was -5.81% (inactive).
For the compound `CCOc1ccc(N(CC)C(=O)c2noc3c2COc2ccc(C)cc2-3)cc1`, the activity change, negative = inhibition is -7.27% (inactive).
The result for `N#Cc1cccc(NC(=O)CN2CCCCCC2)c1` reads -11.3% (inactive); that for `COc1ccc(Cl)cc1NC(=O)CCS(=O)(=O)c1ccc(Br)cc1`, -65.8% (active); that for `CC(CNC(=O)c1nnc(Cc2cccc(F)c2)o1)c1ccccc1` (stereo not given), -15.6% (inactive).
In the case of `COc1ccc(C(=O)N(Cc2ccccc2)c2ccc(C)cc2)cc1S(=O)(=O)N1CCOCC1` it was -15.2% (inactive); in that of `CCOC(=O)c1ccc(NC(=O)c2c(NCc3cccc(OC)c3)sc3c2CCC3)cc1`, -1.86% (inactive).
The result for `Cc1cc2c(cc1S(=O)(=O)CCC(=O)Nc1ccc(OC(F)(F)F)cc1)OCC(=O)N2` reads 5.03% (inactive).
As to `CCOC(=O)c1ccc(NC(=O)CCS(=O)(=O)c2ccc(C)cc2)cc1`, the activity change, negative = inhibition was 0% (inactive).
`O=C(COc1ccccc1F)OCc1cc(=O)n2nc(C3CCCCC3)sc2n1`: the activity change, negative = inhibition was 11.6% (inactive).
Regarding `CC(=O)NC(c1cccs1)c1cc(Br)c2cccnc2c1O` (stereo not given), the activity change, negative = inhibition was -100% (active).
In the case of `O=C(Nc1nccs1)c1cc(S(=O)(=O)N2CCOCC2)c(Cl)cc1Cl` it was 32.2% (inactive); in that of `O=C(CCNC(=O)c1ccc(Br)cc1)Nc1cccc(S(=O)(=O)N2CCCCC2)c1`, -23.8% (inactive).
